Test results as given in PubChem BioAssay.
Several values for one entry are separate records, joined by “and”; a condition that tells them apart may be missing. Identical values can stand only once. Records with an inconclusive call do not appear. For part of these data: Potency and affinity values are given separately. More than one record can exist for a structure, and the calls need not agree. Activity calls are given as the source filed them.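 Rule for the calls, unless noted: active = compounds whose cell count with miR-34 switched on is under 0.7 times the count with it off; inactive = the rest.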

What was measured:
[1] = hESC survival regulators, cell-based (AID 493140; call rule not given here;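 note: cells exposed to compounds for four days before counting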); conditions: human embryonic stem cell survival screen; stronger effect = higher value
[2] = liver-stage malaria parasite growth inhibition, primary screen, cell-based, HepG2, luciferase luminescence, HepG2 viability (AID 624349; in the data active = parasite load remaining mostly below about 12%, no sharp cut-off; inactive = mostly above about 10%;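 note: 100% = mean of DMSO negative control wells on the same plate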); conditions: P. berghei liver stage in HepG2, luciferase luminescence, concentration not given here; parasite load remaining: stronger effect = lower value; viability: measured here: HepG2 viability without parasites
[3] = sensitizers of A549 cells to miR-34 induction, primary screen, imaging, A549 dox-inducible miR-34, nuclei and caspase counts (AID 1347080); conditions: A549 miR-34 inducible, Hoechst nuclei count, 48 h
[4] = survival rescue of mitochondrial mutant cells in low glucose, primary screen, MELAS cybrids, Rieske KO mouse fibroblasts, CellTiter-Glo (AID 1508586;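 active = mean z-score across replicates of 1.96 or higher in either the MELAS or the Rieske mutant cell line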;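 note: z relative to plate mean and SD of compound and empty wells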)
[5] = circadian clock period modulators, cell-based, LOPAC library, luminescence reporter (AID 2774; call rule not given here;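 note: values are relative to mean of DMSO wells on each plate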); conditions: circadian reporter cells, at 7 µM, actives lie on both sides
[6] = test system: Hepatitis C virus NS3 helicase; test: HCV NS3 helicase inhibitors, primary screen, biochemical, fluorescence polarization, LOPAC1280 library (AID 687035; in the data active = inhibition above about 37%); conditions: Purified HCV NS3 helicase, Cy5-dT15 ssDNA binding fluorescence polarization; stronger effect = higher value; concentration not given here
[7] = Cy5 fluorescence quenching or enhancement artefacts, artefact control for HCV NS3 helicase inhibitor project, biochemical, LOPAC1280 (AID 687037; call rule not given here); conditions: Cy5-DNA-NS3h complex fluorescence interference counterscreen
[8] = phospholipid biosynthesis inhibitors in animal cells, primary screen, cell-based, LOPAC library, screen 4 (AID 1347384; call rule not given here); conditions: phospholipid biosynthesis inhibition screen, at 10 µM
[9] = viability rescue of complex I mutant cybrids, primary screen, cell-based, galactose medium, ATP luminescence (AID 1645843;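 active = z-score of at least 1.8 in each of two replicates, scored against plate mean and spread of sample wells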;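 note: positive z means more ATP and so rescue of galactose-driven cybrid death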); conditions: complex I mutant cybrid cells, 72 h, stronger effect = higher value
[10] = target: ATP-dependent translocase ABCB1 (Homo sapiens) (UniProt P08183); test: MDR1 (ABCB1) efflux transporter inhibition, cell-based (AID 377; in the data active = fluorescence slope change above about 50%); conditions: MDR1-expressing cells, fluorescent substrate accumulation slope; stronger effect = higher value; concentration not given here
[11] = polyglutamine-triggered caspase-3 activation inhibitors, cell-based (AID 1583); conditions: polyglutamine-induced caspase-3 activation, cell assay; stronger effect = higher value;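 tested at 10 µM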
[12] = suppressors of polyQ aggregation in yeast, 75Q-TubU reporter (AID 1593); conditions: Yeast 75Q polyglutamine aggregation reporter
[13] = rescue of polyQ-huntingtin neuronal dysfunction in worms, whole organism, C. elegans mechanosensory neurons, N-terminal huntingtin (AID 1599); conditions: touch response, stronger effect = higher value
[14] = inhibitors of mitochondrial cytochrome c release, biochemical, purified mitochondria (AID 1603); conditions: stronger effect = lower value;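 note: mouse liver mitochondria challenged with calcium chloride; signal normalized to the plate average as 100%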
[15] = inhibitors of polyQ protein aggregation (AID 1604); conditions: polyglutamine-induced protein aggregation inhibition assay; stronger effect = higher value; tested at 2.5 µM
[16] = enhancers of glutamate uptake in motor neurons, MN-1 cell line (AID 1612); conditions: MN-1 motor neuron cells, stronger effect = higher value;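 note: tested at 1 µM final; 0% = mean of DMSO vehicle wells on each plate; positive means more glutamate uptake than control and negative means less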
[17] = reducers of polyQ inclusions in PC12 cells, cell-based, NGF-treated PC12, GFPQ80 (AID 1614); conditions: PC12 NGF-treated GFP-polyQ80 inclusion reduction;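 note: lower means fewer inclusions and 0 means no inclusions at all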
[18] = suppressors of polyglutamine aggregation in yeast, 75Q-TubH (AID 1616); conditions: S. cerevisiae 75Q-TubH polyglutamine aggregation suppression; stronger effect = higher value
[19] = stronger effect = lower value, cell number ratio, induced over uninduced
[20] = measured here: relative caspase fold change +Dox/-Dox
[21] = measured here: total cells with miR-34 induction, stronger effect = lower value
[22] = measured here: total cells without miR-34 induction
[23] = MELAS cybrid survival, CellTiter-Glo 48 h, stronger effect = higher value
[24] = Rieske KO mouse fibroblast survival, CellTiter-Glo 72 h

ATP-dependent translocase ABCB1 (Homo sapiens), sequence (P08183 whole entry, looked up): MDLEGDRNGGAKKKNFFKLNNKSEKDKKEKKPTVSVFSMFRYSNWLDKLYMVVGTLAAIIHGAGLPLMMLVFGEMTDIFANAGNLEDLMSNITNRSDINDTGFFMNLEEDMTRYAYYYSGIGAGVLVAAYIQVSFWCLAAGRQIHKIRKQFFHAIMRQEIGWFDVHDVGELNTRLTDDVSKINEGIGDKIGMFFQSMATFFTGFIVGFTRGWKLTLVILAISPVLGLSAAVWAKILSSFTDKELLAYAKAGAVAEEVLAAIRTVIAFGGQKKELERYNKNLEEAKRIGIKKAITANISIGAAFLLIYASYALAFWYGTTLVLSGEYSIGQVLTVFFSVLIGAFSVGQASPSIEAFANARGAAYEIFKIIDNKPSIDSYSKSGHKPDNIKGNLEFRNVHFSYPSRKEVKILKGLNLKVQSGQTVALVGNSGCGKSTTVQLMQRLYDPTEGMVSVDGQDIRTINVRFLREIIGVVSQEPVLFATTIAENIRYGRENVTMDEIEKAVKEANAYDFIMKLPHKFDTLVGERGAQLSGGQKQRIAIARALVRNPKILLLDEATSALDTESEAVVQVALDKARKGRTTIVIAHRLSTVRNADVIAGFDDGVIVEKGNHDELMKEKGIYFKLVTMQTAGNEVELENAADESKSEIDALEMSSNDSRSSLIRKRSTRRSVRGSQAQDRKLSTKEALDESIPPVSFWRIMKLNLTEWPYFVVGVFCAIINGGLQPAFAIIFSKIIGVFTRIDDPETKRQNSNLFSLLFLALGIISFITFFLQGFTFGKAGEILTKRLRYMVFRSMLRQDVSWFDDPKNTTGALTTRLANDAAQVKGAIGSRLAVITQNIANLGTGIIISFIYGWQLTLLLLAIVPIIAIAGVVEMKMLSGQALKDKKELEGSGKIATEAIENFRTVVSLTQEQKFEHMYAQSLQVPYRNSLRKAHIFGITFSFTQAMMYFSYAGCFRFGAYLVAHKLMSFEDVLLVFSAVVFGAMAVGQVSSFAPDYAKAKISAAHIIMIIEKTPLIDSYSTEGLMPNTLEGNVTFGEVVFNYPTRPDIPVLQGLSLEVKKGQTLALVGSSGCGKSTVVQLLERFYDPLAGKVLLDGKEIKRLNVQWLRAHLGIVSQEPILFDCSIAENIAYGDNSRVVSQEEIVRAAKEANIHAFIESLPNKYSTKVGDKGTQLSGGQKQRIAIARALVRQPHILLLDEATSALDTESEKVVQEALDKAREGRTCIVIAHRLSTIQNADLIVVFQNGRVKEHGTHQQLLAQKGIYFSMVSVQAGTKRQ

Structure (SMILES): CNCC(O)C(O)C(O)C(O)CO (stereo not given)
- survival [1]: 4.5 (inactive)
- parasite load remaining [2]: 95.3% (inactive)
- viability [2]: 101%
- fold change [3, 19]: 0.893 (inactive) and 0.901 (inactive)
- fold change [3, 20]: 1.03 and 1.16
- cell count [3, 21]: 8100 and 7840
- cell count [3, 22]: 9080 and 8700
- z-score [4, 23]: -0.226 (inactive)
- z-score [4, 24]: 0.0963

Structure (SMILES): O=C1c2c(O)cc(O)cc2OC(c2ccc(O)c(O)c2)C1O (stereo not given)
- period change [5]: -0.11 h (inactive)
- inhibition [6]: -3% (inactive)
- fluorescence ratio (interference) [7]: 1 (inactive)
- outcome [8]: inactive
- z-score [4, 23]: -0.361 (inactive)
- z-score [4, 24]: 0.683
- z-score [9]: 0.265 (inactive) and -0.07 (inactive) and 0.43 (inactive)

Structure (SMILES): N#C/C(=C\c1ccc(-c2cc(Cl)ccc2Cl)o1)C(=O)Nc1cccc2ncccc12
- inhibition [6]: -12% (inactive)
- fluorescence ratio (interference) [7]: 0.8 (active)
- fold change [3, 19]: 1.06 (inactive) and 0.955 (inactive)
- fold change [3, 20]: 0.614 and 1.48
- cell count [3, 21]: 1870 and 5590
- cell count [3, 22]: 1750 and 5850
- outcome [8]: inactive
- z-score [9]: 0.46 (inactive)

Structure (SMILES): CCCNC1CCc2nc(N)sc2C1 (stereo not given)
- fold change [3, 19]: 0.968 (inactive) and 0.933 (inactive) and 0.946 (inactive)
- fold change [3, 20]: 2.07 and 1.64 and 3.69
- cell count [3, 21]: 9570 and 9980 and 9760
- cell count [3, 22]: 9890 and 10700 and 10300
- z-score [4, 23]: -0.192 (inactive)
- z-score [4, 24]: 0.744
- z-score [9]: 1.44 (inactive) and 0.095 (inactive)

Structure (SMILES): C[C@H]1[C@H](NC(=O)/C(=N\OC(C)(C)C(=O)O)c2csc(N)n2)C(=O)N1S(=O)(=O)O
- survival [1]: 21.6 (inactive)
- parasite load remaining [2]: 29.2% (inactive) and 123% (inactive) and 17.7% (inactive)
- viability [2]: 47.3% and 89% and 68%
- fold change [3, 19]: 0.907 (inactive) and 0.865 (inactive)
- fold change [3, 20]: 1.09 and 1.14
- cell count [3, 21]: 8940 and 9450
- cell count [3, 22]: 9850 and 10900
- z-score [4, 23]: 0.296 (inactive) and 0.337 (inactive)
- z-score [4, 24]: 0.0689 and -0.343
- z-score [9]: 0.06 (inactive)

Structure (SMILES): CC(C)(C)c1onc(OCP(=O)(O)O)c1CC(N)C(=O)O (stereo not given)
- period change [5]: -0.03 h (inactive)
- inhibition [6]: -3% (inactive)
- fluorescence ratio (interference) [7]: 0.9 (inactive) and 1 (inactive)
- fold change [3, 19]: 1.04 (inactive) and 0.947 (inactive)
- fold change [3, 20]: 1.07 and 1.18
- cell count [3, 21]: 10900 and 10600
- cell count [3, 22]: 10500 and 11200
- outcome [8]: inactive
- z-score [9]: 0.82 (inactive) and 0.145 (inactive)

Structure (SMILES): CC(C)(C)NCC(O)COc1nsnc1N1CCOCC1 (stereo not given)
- period change [5]: -0.09 h (inactive)
- inhibition [6]: -2% (inactive)
- fluorescence ratio (interference) [7]: 1 (inactive)
- fold change [3, 19]: 0.926 (inactive) and 0.855 (inactive)
- fold change [3, 20]: 1.26 and 0.99
- cell count [3, 21]: 9690 and 8250
- cell count [3, 22]: 10500 and 9640
- outcome [8]: inactive
- z-score [4, 23]: -0.232 (inactive)
- z-score [4, 24]: -0.152
- z-score [9]: 0.22 (inactive)

Structure (SMILES): CCCCCC(O)CCCC(=O)O (stereo not given)
- period change [5]: -0.17 h (inactive)
- inhibition [6]: -4% (inactive)
- fluorescence ratio (interference) [7]: 1 (inactive)
- fold change [3, 19]: 0.96 (inactive) and 0.942 (inactive)
- fold change [3, 20]: 0.791 and 1.2
- cell count [3, 21]: 9800 and 6140
- cell count [3, 22]: 10200 and 6510
- outcome [8]: inactive
- z-score [9]: 0.165 (inactive)

Structure (SMILES): C[C@]12C=CC(=O)C=C1CC[C@@H]1C2=CC[C@]2(C)[C@@H](C(=O)CN3CCN(c4cc(N5CCCC5)nc(N5CCCC5)n4)CC3)CC[C@@H]12
- period change [5]: 0.075 h (inactive)
- inhibition [6]: -5% (inactive)
- fluorescence ratio (interference) [7]: 0.9 (inactive)
- fold change [3, 19]: 0.983 (inactive) and 1.04 (inactive)
- fold change [3, 20]: 0.64 and 0.868
- cell count [3, 21]: 8450 and 5900
- cell count [3, 22]: 8600 and 5690
- outcome [8]: inactive
- z-score [9]: 1.27 (inactive)

Structure (SMILES): C[C@@H]1NC(=O)NC1=O
- fluorescence slope change [10]: 57.7% (active)
- survival [1]: 3.92 (inactive)
- parasite load remaining [2]: 81.4% (inactive) and 66.6% (inactive)
- viability [2]: 97.9% and 95.3%
- fold change [3, 19]: 0.891 (inactive) and 0.879 (inactive)
- fold change [3, 20]: 1.07 and 1.01
- cell count [3, 21]: 8770 and 8800
- cell count [3, 22]: 9840 and 10000
- z-score [4, 23]: 0.462 (inactive)
- z-score [4, 24]: -0.44

Structure (SMILES): CCC1(c2ccccc2)NC(=O)N(C)C1=O (stereo not given)
- inhibition [11]: 6.58%
- score [12]: 1.42
- rescue above control [13]: 11.8
- cytochrome c release ratio [14]: 0.46
- inhibition of aggregation [15]: 79.3%
- glutamate uptake change [16]: -9.05%
- inclusion score [17]: 2
- aggregation suppression score [18]: 1.34
- survival [1]: 9.5 (inactive)
- parasite load remaining [2]: 75.3% (inactive) and 65.4% (inactive)
- viability [2]: 74.4% and 110%
- fold change [3, 19]: 0.978 (inactive) and 0.889 (inactive)
- fold change [3, 20]: 0.677 and 1.53
- cell count [3, 21]: 9090 and 9500
- cell count [3, 22]: 9300 and 10700
- z-score [4, 23]: 0.04 (inactive) and 0.144 (inactive)
- z-score [4, 24]: 0.0806 and -0.391
- z-score [9]: 0.64 (inactive)

Structure (SMILES): CN(CC=CC#CC(C)(C)C)Cc1cccc2ccccc12
- fold change [3, 19]: 0.964 (inactive) and 0.918 (inactive) and 0.968 (inactive)
- fold change [3, 20]: 2.12 and 1.02 and 0.751
- cell count [3, 21]: 9310 and 7680 and 9620
- cell count [3, 22]: 9660 and 8370 and 9940
- z-score [4, 23]: -0.142 (inactive) and -0.315 (inactive)
- z-score [4, 24]: -0.993 and 0.763
- z-score [9]: -1.88 (inactive)

Structure (SMILES): CCCCCCCCCCCCCCCCCCOC[C@H](COP(=O)([O-])OCC[N+](C)(C)C)OC
- period change [5]: -0.025 h (inactive)
- survival [1]: 97.7 (inactive)
- inhibition [6]: 0% (inactive)
- fluorescence ratio (interference) [7]: 1 (inactive)
- fold change [3, 19]: 0.77 (inactive) and 1.03 (inactive) and 1.02 (inactive)
- fold change [3, 20]: 1.7 and 0.981 and 0.958
- cell count [3, 21]: 1920 and 5950 and 5710
- cell count [3, 22]: 2500 and 5760 and 5620
- outcome [8]: inactive
- z-score [9]: -0.975 (inactive)

Structure (SMILES): CC(N)C1CCC(C(=O)Nc2ccncc2)CC1 (stereo not given)
- period change [5]: 0 h (inactive)
- inhibition [6]: -1% (inactive)
- fluorescence ratio (interference) [7]: 1 (inactive)
- fold change [3, 19]: 0.953 (inactive) and 0.841 (inactive)
- fold change [3, 20]: 1.2 and 0.911
- cell count [3, 21]: 10100 and 7170
- cell count [3, 22]: 10600 and 8530
- outcome [8]: inactive
- z-score [4, 23]: -0.271 (inactive)
- z-score [4, 24]: 0.184
- z-score [9]: -0.475 (inactive)

Structure (SMILES): COc1ccc2cc(C(C)C(=O)O)ccc2c1 (stereo not given)
- parasite load remaining [2]: 40.8% (inactive)
- viability [2]: 47.4%
- fold change [3, 19]: 0.873 (inactive) and 1.59 (inactive) and 0.829 (inactive)
- fold change [3, 20]: 1.19 and 0.614 and 0.98
- cell count [3, 21]: 8070 and 7920 and 7570
- cell count [3, 22]: 9240 and 4980 and 9130
- z-score [4, 23]: -0.171 (inactive) and 0.614 (inactive)
- z-score [4, 24]: 0.627 and 0.253
- z-score [9]: 0.575 (inactive)

Structure (SMILES): CCC(CO)Nc1nc(NCc2ccccc2)c2ncn(C(C)C)c2n1 (stereo not given)
- period change [5]: 1.22 h (active)
- inhibition [6]: 0% (inactive)
- fluorescence ratio (interference) [7]: 1 (inactive)
- fold change [3, 19]: 1.36 (inactive) and 0.915 (inactive)
- fold change [3, 20]: 0.998 and 1.15
- cell count [3, 21]: 1560 and 4690
- cell count [3, 22]: 1150 and 5130
- outcome [8]: inactive
- z-score [4, 23]: -0.381 (inactive)
- z-score [4, 24]: 0.0764
- z-score [9]: -0.51 (inactive)

Structure (SMILES): O=[N+]([O-])c1ccc2c(c1)S(=O)(=O)C=C2
- inhibition [6]: -2% (inactive)
- fluorescence ratio (interference) [7]: 1 (inactive)
- fold change [3, 19]: 0.698 (active) and 1.19 (inactive)
- fold change [3, 20]: 0.963 and 0.522
- cell count [3, 21]: 598 and 1740
- cell count [3, 22]: 856 and 1460
- outcome [8]: inactive
- z-score [4, 23]: 3.07 (active)
- z-score [4, 24]: -0.336
- z-score [9]: -1.38 (inactive)
